PubChem BioAssay AID651871 (Sanford-Burnham Center for Chemical Genomics, 2012)
Where “and” joins values, the source holds several entries; their conditions need not be identical. Identical values can stand only once.

Tested on: HL-1
Experiment: cardiomyocyte survival under oxidative or metabolic stress – cell-based, panel, H9c2 and HL-1, ATP luminescence, set 2, SAR follow-up (AID 651871);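 further: cells exposed to stressor for 2 h before ATP readout; reference of the scale not given here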
Settings: H9c2/HL-1 cardiomyocytes, 2-deoxyglucose stress, with 2-deoxyglucose, run 8, at 19.8 µM (top of the series)

COc1ccc2c(c1OC)C(=O)N1c3ccccc3C(=O)N(Cc3cccc(Cl)c3Cl)C21 (stereo unspecified)
activity (protection/inhibition): 51.9% and 34.6%
